Measurements as given in PubChem BioAssay (EPA / NIEHS).
Inconclusive results are not listed. Calls of active or inactive are those of the source. Rule for the calls, unless noted: active = hit-call score of the fitted dose curve at least 0.9, where 1 is the maximum; inactive = score below 0.9.

Key:
[1] = ATG_NFI_CIS: Attagene CIS-FACTORIAL HepG2 Assay for human Nuclear Factor I (NFI) (AID 2282989); details: HepG2 cis-regulatory reporter, NFI response element transcription; actives raise or lower the signal
Outline: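 Multiplexed cis-reporter system in human HepG2 cells reports native TF activity as reporter mRNA induction 24 h post-dose. Fragments labelled with 6-FAM, HpaI-digested and resolved by capillary electrophoresis; activity fitted both directions versus DMSO.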

[2] = target: Myc proto-oncogene protein (Homo sapiens) (UniProt P01106); assay: ATG_Myc_CIS: Attagene CIS-FACTORIAL HepG2 Assay for human Myelocytomatosis (Myc) Proto-Oncogene Transcription Factor (AID 2282990); details: HepG2, Attagene cis-reporter transcription factor activity; actives raise or lower the signal
Outline: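 After 24 h chemical treatment of HepG2 cells carrying multiplexed cis-regulated reporter constructs, reporter transcripts quantified by RT-PCR and capillary electrophoresis of fluorescent fragments. Gain or loss fitted against DMSO baseline.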

[3] = ATG_NF_kB_CIS: Attagene CIS-FACTORIAL HepG2 Assay for human Nuclear Factor Kappa B (NF-kB) (AID 2282991); details: HepG2 Attagene cis-factorial NF-kB reporter mRNA; actives raise or lower the signal
Outline: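 HepG2, transient multi-reporter transfection, cis promoter elements (endogenous TFs). 24 h exposure. Total RNA → RT → PCR → 6-FAM label → HpaI → CE. Gain/loss vs DMSO.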

[4] = ATG_NRF2_ARE_CIS: Attagene CIS-FACTORIAL HepG2 Assay for human Nuclear Factor Erythroid 2 Related Factor 2 (NFR2) response to Antioxidant Response Elements (ARE) (AID 2282992); details: HepG2 Attagene ARE/NRF2 reporter, transcription factor activity; actives raise or lower the signal;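 for AC50: reporter mRNA level measured by RT-PCR and capillary electrophoresis fluorescence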
Outline: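 Endogenous transcription factor activity in human liver HepG2 cells is tracked via a cis-element-driven reporter within a multiplexed set. mRNA induction is read by RT-PCR and capillary electrophoresis after 24 h, with DMSO as baseline.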

[5] = ATG_Oct_MLP_CIS: Attagene CIS-FACTORIAL HepG2 Assay for human Octamer-Binding Transcription Factor (Oct) (AID 2282993); details: HepG2 Attagene cis-factorial Oct reporter, mRNA; actives raise or lower the signal
Outline: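 After 24 h compound exposure, transfected HepG2 cells were lysed for total RNA; reporter-specific cDNA was PCR-amplified, fluorescently labelled and sized by capillary electrophoresis. Bidirectional curve fitting used DMSO as baseline.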

[6] = BSK_3C_TissueFactor: BioMAP Diversity Plus: 3C Assay for Tissue Factor Biomarker Activity (AID 2282997); details: BioMAP 3C HUVEC, tissue factor biomarker readout; actives raise or lower the signal
Outline: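 Readout: Tissue Factor ELISA. Cells: human primary umbilical vein endothelium. Time: 24 h after dosing. Analysis: bidirectional fit, DMSO baseline.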

[7] = BSK_3C_uPAR: BioMAP Diversity Plus: 3C Assay for Urokinase-type plasminogen activator receptor (uPAR) Biomarker Activity (AID 2282998); details: BioMAP 3C HUVEC, uPAR biomarker ELISA; actives raise or lower the signal
Outline: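 Values derive from bidirectional curve fitting relative to DMSO, which served as baseline of activity. uPAR was measured by ELISA in human umbilical vein endothelial primary cultures 24 h after compound addition.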

[8] = BSK_3C_VCAM1: BioMAP Diversity Plus: 3C Assay for Vascular cell adhesion molecule 1 (VCAM1) Biomarker Activity (AID 2282999); details: BioMAP 3C HUVEC, VCAM1 ELISA, cytokine-stimulated; actives raise or lower the signal
Outline: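 Activity fitted in both directions relative to DMSO, with ELISA measurement of the surface marker on primary HUVEC (3C) at 24 h post-treatment; parallel SRB staining (0.1% SRB, TCA-fixed, 560 nm) flagged overt cytotoxicity.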

[9] = BSK_4H_Eotaxin3: BioMAP Diversity Plus: 4H Assay for Eotaxin 3 Biomarker Activity (AID 2283000); details: primary human endothelial cells (HUVEC); actives raise or lower the signal
Outline: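 HUVEC, 24 h post-dose, ELISA for Eotaxin-3/CCL26. Gain or loss of signal fitted bidirectionally vs DMSO baseline.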

[10] = read-out: Intercellular Adhesion Molecule 1 (ICAM1), ICAM1 (gene 3383); assay: BSK_3C_ICAM1: BioMAP Diversity Plus: 3C Assay for Intercellular Adhesion Molecule 1 (ICAM1) Biomarker Activity (AID 2283003); details: primary human endothelial cells (HUVEC); actives raise or lower the signal
Outline: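 Chemicals are dosed onto primary human umbilical vein endothelium (3C system). After 24 h, ICAM-1 is measured by ELISA, and responses are fitted bidirectionally relative to DMSO.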

[11] = BSK_3C_Proliferation: Cell Proliferation Assessment in the BioMAP Diversity Plus: 3C Assay (AID 2283006); details: primary human endothelial cells (HUVEC);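 for AC50: potency may reflect either rise or fall in cell number versus DMSO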
Outline: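 Cells (human umbilical vein endothelial, sub-confluent) receive test chemical; after 48 h they are fixed in 10% trichloroacetic acid, stained with 0.1% SRB and read at 560 nm. Activity is referenced to DMSO, fitting increases and decreases.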

[12] = target: Peroxisome proliferator-activated receptor gamma (Homo sapiens) (UniProt P37231); assay: ATG_PPARg_TRANS: Attagene TRANS-FACTORIAL HepG2 Assay for human Peroxisome Proliferator-activated Receptor-gamma (PPARg) (AID 2283007; active = hit-call score of the fitted dose curve at least 0.9, where 1 is the maximum)
Outline: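 Multiplexed reporter transcription units in HepG2, 24 h dosing, reporter transcripts quantified by fluorescent RT-PCR and capillary electrophoresis. Increase over DMSO scored.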

[13] = target: Nuclear receptor subfamily 1 group I member 2 (Homo sapiens) (UniProt O75469); assay: ATG_PXR_TRANS: Attagene TRANS-FACTORIAL HepG2 Assay for human Pregnane X Receptor (PXR) (AID 2283008; active = hit-call score of the fitted dose curve at least 0.9, where 1 is the maximum)
Outline: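 HepG2 transfected (FuGene 6) with GAL4-UAS reporter units + PXR-Gal4 chimera; dosed 24 h. Total RNA → oligo(dT) RT → PCR → 6-FAM primer extension → HpaI cut → CE. Gain-of-signal vs DMSO.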

[14] = target: human RAR-related Orphan Receptor gamma (RORg), RORC (gene 6097) (UniProt P51449); assay: ATG_RORg_TRANS: Attagene TRANS-FACTORIAL HepG2 Assay for human RAR-related Orphan Receptor gamma (RORg) (AID 2283011; active = hit-call score of the fitted dose curve at least 0.9, where 1 is the maximum)
Outline: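 Readout: reporter transcript induction (RT-PCR, fluorescent primer extension, capillary electrophoresis) after 24 h compound exposure of transiently transfected HepG2 cells carrying a RORg-Gal4 chimera and GAL4-UAS reporters; DMSO served as baseline, with increasing signal fitted.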

[15] = target: Cellular tumor antigen p53 (Homo sapiens) (UniProt P04637); assay: ATG_p53_CIS: Attagene CIS-FACTORIAL HepG2 Assay for human p53 Transcription Factor (AID 2282994); details: HepG2 p53 cis-element reporter, Attagene mRNA; actives raise or lower the signal
Outline: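 Steps: transfect HepG2 with multiplexed cis reporter constructs; dose chemicals 24 h; extract RNA, reverse-transcribe, PCR-amplify reporter sequences; FAM-label, HpaI-digest, resolve fragments by CE. Activity fitted both directions relative to DMSO.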

[16] = target: human Peroxisome Proliferator-activated Receptor alpha (PPARa), PPARA (gene 5465) (UniProt Q07869); assay: ATG_PPARa_TRANS: Attagene TRANS-FACTORIAL HepG2 Assay for human Peroxisome Proliferator-activated Receptor alpha (PPARa) (AID 2283001; active = hit-call score of the fitted dose curve at least 0.9, where 1 is the maximum)
Outline: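 Reporter transcripts quantified by RT-PCR plus capillary electrophoresis after 24 h treatment, fitted upward relative to DMSO. Cells: human HepG2 transiently carrying multiple GAL4-UAS reporter units driven by NR-Gal4 chimeras.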

[17] = target: human Peroxisome Proliferator-activated Receptor delta (PPARd), PPARD (gene 5467) (UniProt Q03181); assay: ATG_PPARd_TRANS: Attagene TRANS-FACTORIAL HepG2 Assay for human Peroxisome Proliferator-activated Receptor delta (PPARd) (AID 2283002; active = hit-call score of the fitted dose curve at least 0.9, where 1 is the maximum)
Outline: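 Read-out is induced reporter mRNA, quantified by RT-PCR with fluorescent labelling and capillary electrophoresis after 24 h dosing. Cells are HepG2 transiently carrying multiple GAL4-UAS reporter units driven by exogenous NR-GAL4 chimeras; DMSO serves as baseline.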

[18] = target: human Retinoic Acid Receptor beta (RARb), RARB (gene 5915) (UniProt P10826); assay: ATG_RARb_TRANS: Attagene TRANS-FACTORIAL HepG2 Assay for human Retinoic Acid Receptor beta (AID 2283004; active = hit-call score of the fitted dose curve at least 0.9, where 1 is the maximum)
Outline: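 HepG2 cells transiently transfected with multiplexed GAL4-UAS reporter units expressing chimeric NR–Gal4 fusions; 24 h compound exposure. Reporter mRNA quantified by RT-PCR, 6-FAM labelling, HpaI digestion and capillary electrophoresis; gain-of-signal fitted against DMSO baseline.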

Measured: AC50

Chain of human Peroxisome Proliferator-activated Receptor alpha (PPARa), PPARA (gene 5465) (Q07869 whole entry, looked up, the tested form may be a part): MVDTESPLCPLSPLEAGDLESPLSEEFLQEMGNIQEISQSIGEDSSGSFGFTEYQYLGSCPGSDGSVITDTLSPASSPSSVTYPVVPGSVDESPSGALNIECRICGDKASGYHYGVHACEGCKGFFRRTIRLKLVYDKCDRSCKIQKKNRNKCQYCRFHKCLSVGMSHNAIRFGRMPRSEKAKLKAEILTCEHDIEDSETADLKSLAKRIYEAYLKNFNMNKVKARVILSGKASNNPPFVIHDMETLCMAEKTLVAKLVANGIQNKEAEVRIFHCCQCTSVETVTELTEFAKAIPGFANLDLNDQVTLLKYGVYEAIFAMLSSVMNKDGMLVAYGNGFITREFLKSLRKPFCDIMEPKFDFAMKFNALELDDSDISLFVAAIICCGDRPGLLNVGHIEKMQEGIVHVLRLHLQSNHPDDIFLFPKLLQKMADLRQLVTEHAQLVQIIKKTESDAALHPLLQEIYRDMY
Chain of Nuclear receptor subfamily 1 group I member 2 (Homo sapiens) (O75469 whole entry, looked up, the tested form may be a part): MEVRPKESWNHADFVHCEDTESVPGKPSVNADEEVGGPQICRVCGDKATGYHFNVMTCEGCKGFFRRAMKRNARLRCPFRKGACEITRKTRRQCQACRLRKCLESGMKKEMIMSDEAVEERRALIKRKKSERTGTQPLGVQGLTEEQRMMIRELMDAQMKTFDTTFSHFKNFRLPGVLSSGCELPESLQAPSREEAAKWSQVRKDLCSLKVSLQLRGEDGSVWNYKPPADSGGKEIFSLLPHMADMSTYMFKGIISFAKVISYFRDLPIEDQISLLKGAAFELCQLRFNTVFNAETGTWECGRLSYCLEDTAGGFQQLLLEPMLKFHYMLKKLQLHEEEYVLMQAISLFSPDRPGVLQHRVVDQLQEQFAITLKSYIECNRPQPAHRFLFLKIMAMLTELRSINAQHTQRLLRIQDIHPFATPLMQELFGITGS
Chain of Peroxisome proliferator-activated receptor gamma (Homo sapiens) (P37231 whole entry, looked up): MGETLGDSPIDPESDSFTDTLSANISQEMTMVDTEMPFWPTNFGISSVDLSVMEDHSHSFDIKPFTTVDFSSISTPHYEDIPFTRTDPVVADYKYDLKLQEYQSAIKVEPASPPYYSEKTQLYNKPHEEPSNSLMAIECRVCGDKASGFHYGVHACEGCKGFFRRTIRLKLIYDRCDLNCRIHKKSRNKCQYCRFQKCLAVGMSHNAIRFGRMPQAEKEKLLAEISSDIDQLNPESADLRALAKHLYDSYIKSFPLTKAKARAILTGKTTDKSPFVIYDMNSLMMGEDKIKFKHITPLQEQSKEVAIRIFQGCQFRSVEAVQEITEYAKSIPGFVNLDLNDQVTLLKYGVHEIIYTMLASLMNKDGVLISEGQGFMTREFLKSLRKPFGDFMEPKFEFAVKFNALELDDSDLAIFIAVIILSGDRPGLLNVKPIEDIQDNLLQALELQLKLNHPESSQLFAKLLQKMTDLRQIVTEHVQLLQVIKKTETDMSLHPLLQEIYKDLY
Chain of Myc proto-oncogene protein (Homo sapiens) (P01106 whole entry, looked up, the tested form may be a part): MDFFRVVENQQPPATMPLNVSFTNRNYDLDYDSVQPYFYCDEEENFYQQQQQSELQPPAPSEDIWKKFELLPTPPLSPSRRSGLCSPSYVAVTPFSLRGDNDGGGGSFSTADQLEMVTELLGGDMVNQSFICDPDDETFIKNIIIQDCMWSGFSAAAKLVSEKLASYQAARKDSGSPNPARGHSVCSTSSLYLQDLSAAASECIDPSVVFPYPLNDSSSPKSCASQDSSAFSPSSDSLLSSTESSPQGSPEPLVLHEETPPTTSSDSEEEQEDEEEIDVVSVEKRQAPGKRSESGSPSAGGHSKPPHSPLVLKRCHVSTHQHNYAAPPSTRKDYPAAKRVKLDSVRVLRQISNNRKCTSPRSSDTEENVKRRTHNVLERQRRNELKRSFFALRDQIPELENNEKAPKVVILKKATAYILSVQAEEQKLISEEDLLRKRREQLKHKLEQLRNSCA
Chain of human Peroxisome Proliferator-activated Receptor delta (PPARd), PPARD (gene 5467) (Q03181 whole entry, looked up, the tested form may be a part): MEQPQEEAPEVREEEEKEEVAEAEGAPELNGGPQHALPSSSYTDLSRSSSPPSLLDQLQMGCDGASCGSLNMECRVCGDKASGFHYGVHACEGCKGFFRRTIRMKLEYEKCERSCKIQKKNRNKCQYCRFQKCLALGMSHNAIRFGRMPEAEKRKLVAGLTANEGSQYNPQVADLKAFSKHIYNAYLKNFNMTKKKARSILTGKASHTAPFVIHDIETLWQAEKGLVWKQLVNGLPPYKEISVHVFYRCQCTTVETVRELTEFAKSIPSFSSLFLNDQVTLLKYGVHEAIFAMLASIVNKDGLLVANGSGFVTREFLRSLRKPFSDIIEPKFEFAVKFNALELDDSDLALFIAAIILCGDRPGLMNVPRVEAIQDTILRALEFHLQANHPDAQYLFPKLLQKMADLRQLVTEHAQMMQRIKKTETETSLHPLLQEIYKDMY
Chain of Cellular tumor antigen p53 (Homo sapiens) (P04637 whole entry, looked up, the tested form may be a part): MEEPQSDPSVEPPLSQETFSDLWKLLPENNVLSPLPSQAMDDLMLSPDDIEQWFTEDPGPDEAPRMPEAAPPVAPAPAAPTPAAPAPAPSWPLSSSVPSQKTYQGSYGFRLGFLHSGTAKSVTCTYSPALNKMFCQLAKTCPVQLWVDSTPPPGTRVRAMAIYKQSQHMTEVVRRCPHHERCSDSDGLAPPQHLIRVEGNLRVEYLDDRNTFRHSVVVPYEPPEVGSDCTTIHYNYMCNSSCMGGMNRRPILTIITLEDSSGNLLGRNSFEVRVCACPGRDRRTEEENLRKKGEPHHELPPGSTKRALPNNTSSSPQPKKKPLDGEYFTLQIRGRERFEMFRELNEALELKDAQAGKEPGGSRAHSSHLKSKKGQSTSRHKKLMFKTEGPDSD
Chain of human RAR-related Orphan Receptor gamma (RORg), RORC (gene 6097) (P51449 whole entry, looked up, the tested form may be a part): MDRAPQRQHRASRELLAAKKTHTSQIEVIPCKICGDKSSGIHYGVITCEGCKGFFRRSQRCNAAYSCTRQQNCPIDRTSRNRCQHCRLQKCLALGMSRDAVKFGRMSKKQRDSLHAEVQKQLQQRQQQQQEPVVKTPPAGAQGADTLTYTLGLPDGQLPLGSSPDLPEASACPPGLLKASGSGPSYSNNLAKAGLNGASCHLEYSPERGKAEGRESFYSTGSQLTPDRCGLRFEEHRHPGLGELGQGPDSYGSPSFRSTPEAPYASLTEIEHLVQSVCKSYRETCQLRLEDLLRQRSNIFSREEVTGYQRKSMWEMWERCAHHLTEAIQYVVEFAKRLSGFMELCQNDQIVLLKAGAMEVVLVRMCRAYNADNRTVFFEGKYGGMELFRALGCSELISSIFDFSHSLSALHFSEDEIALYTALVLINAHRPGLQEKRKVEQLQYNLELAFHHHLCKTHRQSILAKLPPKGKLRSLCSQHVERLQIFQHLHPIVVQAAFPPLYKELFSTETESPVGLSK
Chain of human Retinoic Acid Receptor beta (RARb), RARB (gene 5915) (P10826 whole entry, looked up, the tested form may be a part): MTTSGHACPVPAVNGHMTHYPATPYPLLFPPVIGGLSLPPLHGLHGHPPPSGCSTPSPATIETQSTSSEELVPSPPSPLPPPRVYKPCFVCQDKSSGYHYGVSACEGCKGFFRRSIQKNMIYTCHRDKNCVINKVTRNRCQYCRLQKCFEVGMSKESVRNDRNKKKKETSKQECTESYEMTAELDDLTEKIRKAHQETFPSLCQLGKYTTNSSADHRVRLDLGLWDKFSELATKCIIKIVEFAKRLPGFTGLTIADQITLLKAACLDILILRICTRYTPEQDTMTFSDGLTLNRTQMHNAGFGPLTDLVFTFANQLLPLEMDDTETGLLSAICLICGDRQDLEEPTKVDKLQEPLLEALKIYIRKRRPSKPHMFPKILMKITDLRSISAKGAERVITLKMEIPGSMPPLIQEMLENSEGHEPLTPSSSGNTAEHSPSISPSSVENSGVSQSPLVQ

CSc1ccc(Oc2ccc(S(N)(=O)=O)cc2CN(C)C)cc1C
active: [5] 33 µM | [11] 20 µM | [13] 2.31 µM
not listed: [15] | [16] | [17] | [18]
inactive: all other assays above

NC(=Nc1ccccc1)Nc1ccccc1
active: [4] 5.38 µM | [5] 43.9 µM | [15] 6.23 µM | [9] 6.06 µM
not listed: [3] | [14] | [18]
inactive: all other assays above

O=C(Oc1ccccc1)c1cccc(C(=O)Oc2ccccc2)c1
active: [11] 15.2 µM | [12] 60.4 µM
not listed: [3] | [13] | [15]
inactive: all other assays above

CCCCC(CC)COC(=O)CCCCCCCC(=O)OCC(CC)CCCC (configuration not stated)
not listed: [2] | [12] | [14] | [17] | [18]
inactive: all other assays above
